Consider five molecules from ChEMBL document CHEMBL1961873, “Compounds: GSK PKIS; Assays: Nanosyn kinase panel” (2012).

Molecules are shown by their SMILES.

Experiment [1] addresses Leukocyte tyrosine kinase receptor (Homo sapiens) (UniProt P29376). Particulars: at 1 µM.
The target in experiment [2] is Tyrosine-protein kinase Lyn (Homo sapiens) (UniProt P07948). Particulars: at 0.1 µM.
Experiment [3] has the same target. The conditions noted are these: at 1 µM.
The target is the same in experiment [4]. The conditions noted are these: at 0.1 µM. The source holds these as a separate data set.
The target is the same in experiment [5]. Particulars: at 1 µM. This is another data set of the same source.
For experiment [6], the target named is T1, Tyrosine-protein kinase Mer (Homo sapiens) (UniProt Q12866).
T1 sequence (whole entry): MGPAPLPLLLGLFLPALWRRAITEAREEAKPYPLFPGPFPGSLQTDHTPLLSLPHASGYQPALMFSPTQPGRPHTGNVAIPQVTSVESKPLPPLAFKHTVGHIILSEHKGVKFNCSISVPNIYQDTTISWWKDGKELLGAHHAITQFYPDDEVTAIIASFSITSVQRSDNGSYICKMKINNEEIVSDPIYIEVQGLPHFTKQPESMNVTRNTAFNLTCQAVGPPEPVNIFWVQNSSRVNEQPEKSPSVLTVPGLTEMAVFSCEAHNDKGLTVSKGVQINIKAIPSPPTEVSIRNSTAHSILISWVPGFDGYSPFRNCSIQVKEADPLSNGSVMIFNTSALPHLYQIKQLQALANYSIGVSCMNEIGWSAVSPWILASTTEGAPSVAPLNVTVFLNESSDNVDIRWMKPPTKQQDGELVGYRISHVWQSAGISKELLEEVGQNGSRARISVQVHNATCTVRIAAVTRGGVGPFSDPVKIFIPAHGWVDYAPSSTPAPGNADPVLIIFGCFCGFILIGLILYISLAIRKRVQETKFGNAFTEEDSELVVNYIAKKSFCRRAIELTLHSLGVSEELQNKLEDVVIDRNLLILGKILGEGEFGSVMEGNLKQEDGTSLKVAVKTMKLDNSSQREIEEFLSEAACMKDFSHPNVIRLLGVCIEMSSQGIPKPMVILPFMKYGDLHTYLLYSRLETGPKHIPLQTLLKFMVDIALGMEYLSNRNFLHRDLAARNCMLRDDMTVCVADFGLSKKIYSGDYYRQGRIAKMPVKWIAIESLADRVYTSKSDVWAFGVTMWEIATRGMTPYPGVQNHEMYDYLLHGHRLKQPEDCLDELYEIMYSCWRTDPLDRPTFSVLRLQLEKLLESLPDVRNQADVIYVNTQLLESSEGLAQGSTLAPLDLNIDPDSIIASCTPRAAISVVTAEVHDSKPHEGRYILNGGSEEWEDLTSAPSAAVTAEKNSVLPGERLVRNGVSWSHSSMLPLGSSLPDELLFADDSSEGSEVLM
Particulars: at 0.1 µM.

Experiment [7] deals with T1, Tyrosine-protein kinase Mer (Homo sapiens). Particulars: at 1 µM.
The target in experiment [8] is Hepatocyte growth factor receptor (Homo sapiens) (UniProt P08581). The conditions noted are these: at 0.1 µM.
Experiment [9] shares this target. Particulars: at 1 µM.
Experiment [10] addresses T2, Muscle, skeletal receptor tyrosine-protein kinase (Homo sapiens) (UniProt O15146).
T2 sequence (whole entry): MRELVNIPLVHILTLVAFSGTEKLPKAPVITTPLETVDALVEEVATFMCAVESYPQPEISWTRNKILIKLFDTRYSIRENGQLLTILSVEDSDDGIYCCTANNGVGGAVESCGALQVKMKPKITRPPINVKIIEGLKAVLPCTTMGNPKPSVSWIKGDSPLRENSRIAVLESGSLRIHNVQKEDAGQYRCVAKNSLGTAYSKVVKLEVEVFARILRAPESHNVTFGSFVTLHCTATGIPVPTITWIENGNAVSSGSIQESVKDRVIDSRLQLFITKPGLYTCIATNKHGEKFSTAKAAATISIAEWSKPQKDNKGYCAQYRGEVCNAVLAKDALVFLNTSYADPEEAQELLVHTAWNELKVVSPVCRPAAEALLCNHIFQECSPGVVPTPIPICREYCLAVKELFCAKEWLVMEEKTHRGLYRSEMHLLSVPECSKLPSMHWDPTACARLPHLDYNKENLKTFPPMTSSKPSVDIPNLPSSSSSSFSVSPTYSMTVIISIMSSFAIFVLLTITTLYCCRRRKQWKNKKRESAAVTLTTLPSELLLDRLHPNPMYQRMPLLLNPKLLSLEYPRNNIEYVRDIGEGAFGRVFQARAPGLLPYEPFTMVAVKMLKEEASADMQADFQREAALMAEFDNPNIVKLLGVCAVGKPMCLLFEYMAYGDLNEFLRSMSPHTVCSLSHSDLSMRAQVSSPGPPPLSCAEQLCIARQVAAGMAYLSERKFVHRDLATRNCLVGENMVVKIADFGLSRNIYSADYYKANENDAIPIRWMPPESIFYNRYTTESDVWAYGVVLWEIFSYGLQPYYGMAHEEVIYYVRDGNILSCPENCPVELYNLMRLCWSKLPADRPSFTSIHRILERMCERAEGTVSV
The conditions noted are these: at 0.1 µM.

The target in experiment [11] is T2, Muscle, skeletal receptor tyrosine-protein kinase (Homo sapiens). Particulars: at 1 µM.
Experiment [12] concerns the target Platelet-derived growth factor receptor alpha (Homo sapiens) (UniProt P16234). Particulars: at 0.1 µM.
For experiment [13] the target is unchanged. The conditions noted are these: at 1 µM.
For experiment [14], the system named is Platelet-derived growth factor receptor alpha (Homo sapiens), P16234 [D842V]. Particulars: at 0.1 µM.
Experiment [15] shares this test system. Particulars: at 1 µM.
Experiment [16] has as its system Platelet-derived growth factor receptor alpha (Homo sapiens), P16234 [T674I]. Particulars: at 0.1 µM.
For experiment [17] the test system is unchanged. The conditions noted are these: at 1 µM.
Experiment [18] deals with Platelet-derived growth factor receptor alpha (Homo sapiens), P16234 [V561D]. Particulars: at 0.1 µM.
The test system is the same in experiment [19]. Particulars: at 1 µM.
Experiment [20] has as its target Platelet-derived growth factor receptor beta (Homo sapiens) (UniProt P09619). The conditions noted are these: at 0.1 µM.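 Further: reported value is the mean percent inhibition of the kinase.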

Platelet-derived growth factor receptor alpha (Homo sapiens), P16234 [V561D], sequence (P16234 whole entry V561D): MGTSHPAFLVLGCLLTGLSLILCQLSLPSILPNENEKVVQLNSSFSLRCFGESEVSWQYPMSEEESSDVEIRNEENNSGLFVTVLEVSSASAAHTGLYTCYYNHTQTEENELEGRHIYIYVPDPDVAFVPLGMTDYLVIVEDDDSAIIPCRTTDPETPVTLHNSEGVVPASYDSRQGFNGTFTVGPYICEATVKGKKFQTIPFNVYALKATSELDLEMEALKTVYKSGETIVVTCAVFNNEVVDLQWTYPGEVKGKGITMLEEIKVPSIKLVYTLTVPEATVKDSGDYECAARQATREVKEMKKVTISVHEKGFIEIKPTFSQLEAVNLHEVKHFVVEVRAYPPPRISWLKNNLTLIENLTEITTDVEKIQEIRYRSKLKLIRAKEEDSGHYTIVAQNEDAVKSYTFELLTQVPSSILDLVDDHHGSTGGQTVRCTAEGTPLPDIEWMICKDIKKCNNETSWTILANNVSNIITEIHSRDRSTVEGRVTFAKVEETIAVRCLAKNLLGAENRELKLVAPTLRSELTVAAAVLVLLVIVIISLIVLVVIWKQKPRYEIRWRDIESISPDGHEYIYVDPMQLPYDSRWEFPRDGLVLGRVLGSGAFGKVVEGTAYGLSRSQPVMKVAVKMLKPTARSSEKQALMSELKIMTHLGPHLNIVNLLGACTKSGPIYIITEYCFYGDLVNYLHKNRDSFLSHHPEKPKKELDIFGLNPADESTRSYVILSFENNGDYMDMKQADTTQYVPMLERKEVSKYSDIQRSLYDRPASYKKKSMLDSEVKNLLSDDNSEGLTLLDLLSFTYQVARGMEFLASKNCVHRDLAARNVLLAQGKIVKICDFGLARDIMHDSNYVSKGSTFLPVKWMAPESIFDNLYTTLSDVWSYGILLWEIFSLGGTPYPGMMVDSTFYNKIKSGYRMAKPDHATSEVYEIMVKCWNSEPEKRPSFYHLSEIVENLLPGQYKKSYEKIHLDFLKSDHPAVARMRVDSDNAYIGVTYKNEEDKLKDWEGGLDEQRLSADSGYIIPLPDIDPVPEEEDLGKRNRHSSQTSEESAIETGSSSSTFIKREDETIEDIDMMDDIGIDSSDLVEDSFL
Platelet-derived growth factor receptor beta (Homo sapiens), sequence (P09619 whole entry): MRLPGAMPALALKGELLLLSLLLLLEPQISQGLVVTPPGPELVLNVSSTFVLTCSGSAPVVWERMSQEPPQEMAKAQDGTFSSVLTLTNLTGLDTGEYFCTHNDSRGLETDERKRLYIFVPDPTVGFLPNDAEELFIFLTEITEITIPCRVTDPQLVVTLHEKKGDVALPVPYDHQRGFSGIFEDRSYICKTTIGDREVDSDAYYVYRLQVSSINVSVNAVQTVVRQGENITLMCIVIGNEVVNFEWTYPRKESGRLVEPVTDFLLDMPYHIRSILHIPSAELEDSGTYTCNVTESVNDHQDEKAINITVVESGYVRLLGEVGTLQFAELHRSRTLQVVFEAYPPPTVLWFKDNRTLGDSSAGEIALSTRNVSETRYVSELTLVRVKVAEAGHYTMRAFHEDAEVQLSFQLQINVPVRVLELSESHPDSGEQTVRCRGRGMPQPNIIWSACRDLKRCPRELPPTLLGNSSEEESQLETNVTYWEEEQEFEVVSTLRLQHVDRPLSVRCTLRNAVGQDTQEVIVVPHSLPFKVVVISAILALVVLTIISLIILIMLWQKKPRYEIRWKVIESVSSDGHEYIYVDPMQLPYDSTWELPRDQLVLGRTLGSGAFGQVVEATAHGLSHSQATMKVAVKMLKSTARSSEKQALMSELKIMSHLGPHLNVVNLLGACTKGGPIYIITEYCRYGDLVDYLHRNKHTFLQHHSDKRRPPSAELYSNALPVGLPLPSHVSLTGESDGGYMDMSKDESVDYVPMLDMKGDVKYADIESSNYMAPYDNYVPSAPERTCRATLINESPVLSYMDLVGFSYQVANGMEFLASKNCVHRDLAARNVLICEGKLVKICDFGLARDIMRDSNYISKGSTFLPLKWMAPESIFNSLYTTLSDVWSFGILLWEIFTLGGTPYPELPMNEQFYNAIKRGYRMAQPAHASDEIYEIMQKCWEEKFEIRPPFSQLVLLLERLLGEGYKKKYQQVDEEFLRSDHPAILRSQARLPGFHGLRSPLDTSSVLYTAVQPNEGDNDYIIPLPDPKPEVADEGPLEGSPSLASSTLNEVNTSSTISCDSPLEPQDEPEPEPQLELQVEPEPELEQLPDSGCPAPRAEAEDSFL
Hepatocyte growth factor receptor (Homo sapiens), sequence (P08581 whole entry): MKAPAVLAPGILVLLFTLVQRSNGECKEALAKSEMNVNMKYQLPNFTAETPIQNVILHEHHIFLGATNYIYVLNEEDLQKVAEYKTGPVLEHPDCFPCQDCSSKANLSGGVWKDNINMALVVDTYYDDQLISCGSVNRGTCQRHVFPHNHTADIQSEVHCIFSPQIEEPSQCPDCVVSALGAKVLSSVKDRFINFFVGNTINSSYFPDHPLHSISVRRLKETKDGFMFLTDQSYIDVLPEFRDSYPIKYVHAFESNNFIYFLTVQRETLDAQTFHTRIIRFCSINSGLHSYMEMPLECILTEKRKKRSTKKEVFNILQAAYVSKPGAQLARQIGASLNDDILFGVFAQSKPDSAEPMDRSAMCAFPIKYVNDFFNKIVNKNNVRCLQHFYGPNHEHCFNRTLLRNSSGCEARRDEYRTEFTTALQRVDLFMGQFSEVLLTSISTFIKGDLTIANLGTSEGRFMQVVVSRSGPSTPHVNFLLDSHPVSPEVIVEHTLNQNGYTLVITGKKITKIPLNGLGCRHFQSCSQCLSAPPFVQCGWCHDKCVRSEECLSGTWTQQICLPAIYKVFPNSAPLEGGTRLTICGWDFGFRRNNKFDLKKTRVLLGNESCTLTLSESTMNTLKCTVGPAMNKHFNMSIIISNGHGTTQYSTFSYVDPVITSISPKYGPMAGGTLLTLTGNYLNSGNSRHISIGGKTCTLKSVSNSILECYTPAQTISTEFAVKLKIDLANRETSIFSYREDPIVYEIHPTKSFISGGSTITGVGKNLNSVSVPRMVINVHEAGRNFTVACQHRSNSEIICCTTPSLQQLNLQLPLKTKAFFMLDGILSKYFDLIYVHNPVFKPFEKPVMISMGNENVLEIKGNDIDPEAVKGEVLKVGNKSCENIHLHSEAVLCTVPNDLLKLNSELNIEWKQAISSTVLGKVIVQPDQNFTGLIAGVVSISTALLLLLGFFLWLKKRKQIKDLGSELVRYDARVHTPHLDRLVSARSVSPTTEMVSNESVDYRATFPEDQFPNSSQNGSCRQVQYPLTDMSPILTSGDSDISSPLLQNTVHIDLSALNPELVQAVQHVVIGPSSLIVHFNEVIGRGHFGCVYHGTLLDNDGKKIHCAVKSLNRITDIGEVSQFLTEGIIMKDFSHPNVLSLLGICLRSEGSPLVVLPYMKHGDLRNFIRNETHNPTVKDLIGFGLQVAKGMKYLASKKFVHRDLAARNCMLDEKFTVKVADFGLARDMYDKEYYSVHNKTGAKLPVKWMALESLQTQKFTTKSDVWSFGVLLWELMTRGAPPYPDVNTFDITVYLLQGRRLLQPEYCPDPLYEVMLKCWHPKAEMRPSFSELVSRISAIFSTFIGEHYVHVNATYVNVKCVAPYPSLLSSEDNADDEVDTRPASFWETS
Leukocyte tyrosine kinase receptor (Homo sapiens), sequence (P29376 whole entry): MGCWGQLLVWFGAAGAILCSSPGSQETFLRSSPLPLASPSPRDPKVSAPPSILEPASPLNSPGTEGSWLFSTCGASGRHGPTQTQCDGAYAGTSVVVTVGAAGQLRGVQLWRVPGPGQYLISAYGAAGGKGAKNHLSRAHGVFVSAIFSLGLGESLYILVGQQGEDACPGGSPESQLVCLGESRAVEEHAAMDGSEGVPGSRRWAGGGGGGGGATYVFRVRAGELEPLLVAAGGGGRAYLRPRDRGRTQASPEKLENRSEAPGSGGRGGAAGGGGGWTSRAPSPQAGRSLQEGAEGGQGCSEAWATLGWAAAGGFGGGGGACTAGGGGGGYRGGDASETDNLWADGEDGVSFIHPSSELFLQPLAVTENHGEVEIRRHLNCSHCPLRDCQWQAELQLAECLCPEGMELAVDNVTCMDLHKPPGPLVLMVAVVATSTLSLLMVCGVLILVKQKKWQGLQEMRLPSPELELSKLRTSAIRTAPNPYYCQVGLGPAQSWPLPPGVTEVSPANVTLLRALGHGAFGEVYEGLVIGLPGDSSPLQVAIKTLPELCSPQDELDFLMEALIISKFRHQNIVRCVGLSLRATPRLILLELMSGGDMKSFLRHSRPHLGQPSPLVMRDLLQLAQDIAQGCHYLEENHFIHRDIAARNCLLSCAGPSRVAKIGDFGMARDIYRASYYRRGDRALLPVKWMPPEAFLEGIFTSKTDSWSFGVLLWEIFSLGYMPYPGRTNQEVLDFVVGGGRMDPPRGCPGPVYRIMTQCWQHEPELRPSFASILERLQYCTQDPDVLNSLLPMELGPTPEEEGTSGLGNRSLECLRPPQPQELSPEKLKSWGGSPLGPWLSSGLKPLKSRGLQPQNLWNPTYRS
Tyrosine-protein kinase Lyn (Homo sapiens), sequence (P07948 2-512 limits assumed): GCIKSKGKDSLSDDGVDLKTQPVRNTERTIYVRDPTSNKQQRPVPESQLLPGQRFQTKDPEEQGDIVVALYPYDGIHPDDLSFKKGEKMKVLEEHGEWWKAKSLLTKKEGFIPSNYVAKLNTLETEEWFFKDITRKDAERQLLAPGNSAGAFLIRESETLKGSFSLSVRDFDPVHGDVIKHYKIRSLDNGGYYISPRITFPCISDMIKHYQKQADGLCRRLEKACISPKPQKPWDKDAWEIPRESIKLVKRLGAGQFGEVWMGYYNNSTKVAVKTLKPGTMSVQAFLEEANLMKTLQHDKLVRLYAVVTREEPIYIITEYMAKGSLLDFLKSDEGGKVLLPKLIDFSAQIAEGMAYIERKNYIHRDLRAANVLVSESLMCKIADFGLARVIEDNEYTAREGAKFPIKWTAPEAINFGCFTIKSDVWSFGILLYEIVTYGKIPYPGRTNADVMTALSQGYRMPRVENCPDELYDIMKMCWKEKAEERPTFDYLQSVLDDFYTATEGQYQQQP

`COc1cccc(-n2ncc3c(N/N=C/c4cccc(F)c4)ncnc32)c1`: the inhibition was 1.7% in [1]; 13.9% in [2]; 55.9% in experiment [3]; 10.2% in experiment [4]; 50.7% in [5]; 0.34% in [6]. The inhibition turned out to be 7.16% in experiment [7]; 7.49% in [8]; 17.2% in [9]; 3.52% in experiment [10]; 11.4% in experiment [11]; 13.6% in experiment [12]. The inhibition in experiment [13] was found to be 49.5%; in [14] it was 10.6%; in experiment [15], 48.1%; in [16], 6.11%; in experiment [17] it was 22.2%; in [18], 8.22%. The inhibition in [19] was found to be 41.1%; in experiment [20] it was 12.2%.

With `COc1cc2ncn(-c3cc(O[C@H](C)c4ccccc4Cl)c(C(N)=O)s3)c2cc1OC`, the inhibition in [1] worked out at 11.3%; in experiment [2], 6.61%; in [3], 27.9%; in experiment [4], 5.21%; in [5] it was 23.9%; in experiment [6], 5.63%. The inhibition came to 22.6% in [7]; 4.85% in experiment [8]; 17% in [9]; 29.3% in experiment [10]; 78.2% in experiment [11]; 73.2% in [12]. Also, the inhibition in experiment [13] worked out at 100%; in [14], 42.1%; in experiment [15] it was 88.2%; in experiment [16], 56.5%; in experiment [17] it was 97.2%; in [18], 50.5%. Also, the inhibition in experiment [19] came to 87.3%; in [20] it was 59.7%.

Take `O=C1NC(=O)C(c2ccccc2Cl)=C1Nc1cccc(O)c1`: the inhibition was determined as 1.2% in experiment [1]; 5.68% in experiment [2]; 3.94% in experiment [3]; 1.34% in experiment [4]; 2.65% in [5]; 1.63% in experiment [6]. Besides, the inhibition in [7] is 4.66%; in [8], 1.79%; in experiment [9], -0.4%; in experiment [10], 3.23%; in [11], 6.51%; in experiment [12], 5.26%. Further, the inhibition in experiment [13] is 9.63%; in experiment [14] it was 0.89%; in experiment [15], -0.58%; in [16], 1.6%; in experiment [17], 2.66%; in [18], 1.34%. Besides, the inhibition in [19] worked out at 2.14%; in experiment [20], 4.9%.

Take `CS(=O)(=O)CCNCc1nc(-c2ccc3ncnc(Nc4ccc(F)c(Cl)c4)c3c2)cs1`: the inhibition worked out at 1.99% in [1]; 4.29% in experiment [2]; 27.3% in experiment [3]; 3.57% in experiment [4]; 19.4% in [5]; 0.48% in [6]. The inhibition came to 4.95% in [7]; 3.54% in experiment [8]; 9.65% in [9]; 1.59% in experiment [10]; 2.48% in experiment [11]; 11.7% in experiment [12]. The inhibition was 25.9% in experiment [13]; 1.4% in experiment [14]; 10.4% in experiment [15]; 10.8% in experiment [16]; 8.67% in experiment [17]; 2.8% in experiment [18]. The inhibition in [19] came to 9.09%; in experiment [20] it was 3.34%.

Consider `CCc1cccc(NC(=O)Nc2ccc(Oc3ccc4nc(NC(=O)OC)[nH]c4c3)cc2)c1`, for which the inhibition in experiment [1] is 0.04%; in experiment [2], 10%; in experiment [3] it was 20.8%; in [4] it was 7.66%; in experiment [5], 15.2%; in [6], 2.96%. Moreover, the inhibition was found to be 3.11% in experiment [7]; 15.7% in experiment [8]; 27.4% in experiment [9]; 16.2% in experiment [10]; 31.1% in experiment [11]; 88.5% in experiment [12]. Besides, the inhibition came out at 96.8% in experiment [13]; 11.7% in experiment [14]; 20.5% in experiment [15]; 75.7% in [16]; 100% in experiment [17]; 86.6% in experiment [18]. Besides, the inhibition in experiment [19] came out at 94.5%; in experiment [20], 40.4%.
